High-throughput results deposited in PubChem BioAssay by National Center for Advancing Translational Sciences (NCATS).
KB-V1 MDR tox = kills drug-selected multidrug resistant KB-V1 cells. KB-V1 MDR cells viability, CellTiter-Glo, 72 h. Potency, µM (top dose mostly 46.1 µM), most hits filed as cytotoxic. actives 3.4% (n = 400,000); also: % is scaled to controls: 0 for no effect and ±100 for the full control effect; nearly all actives have a fitted effect of over 60% in size
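Following 72 h at 37 degrees C with compound, KB-V1 cell viability was read by CellTiter-Glo luminescence, medium being phenol-red-free DMEM plus 10% FBS; concentration-response parameters came from normalized, curve-fitted qHTS data.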
MCF10A rereplic = inducers of DNA re-replication in MCF 10A breast cells; actives 2.9% (n = 350,000); Potency, µM (doses to about 46.1 µM), inactives show at the top dose activity, positive = re-replication, hits mostly activators; AID 624296; MCF 10A DNA re-replication, Hoechst nuclear intensity, 48 h; also: % of control where 0% means no effect; nearly all actives have a fitted effect of over 50% in size
Gal4-VP16 FLuc = counter-screen for ROR gamma inhibitors: Gal4-VP16 reporter. Drosophila S2 Gal4-VP16 UAS-luciferase, luminescence, 20 h. Potency, µM (highest dose often 53.6 µM), inactives show top-dose activity, negative = inhibition, usual class: inhibitors. actives 3.5% (n = 310,000). AID 2546;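 also: Gal4-VP16 expression switched on by copper sulfate through the metallothionein promoter; % is scaled to controls: 0 for no effect and ±100 for the full control effect; nearly all actives have a fitted effect of over 50% in size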
RORgamma inh = ROR gamma (mouse) transcription inhibition. P51450. Drosophila S2 Gal4-RORgamma UAS-luciferase reporter, 20 h. Potency, µM (titrated, usually from 53.6 µM), inactives show at the top dose activity change, negative = inhibition, most hits filed as inhibitors. actives 5.4% (n = 310,000); also: % is scaled to controls: 0 for no effect and ±100 for the full control effect; nearly all actives have a fitted effect of over 60% in size
Target sequence (P51450 whole entry, looked up, the tested form may be a part): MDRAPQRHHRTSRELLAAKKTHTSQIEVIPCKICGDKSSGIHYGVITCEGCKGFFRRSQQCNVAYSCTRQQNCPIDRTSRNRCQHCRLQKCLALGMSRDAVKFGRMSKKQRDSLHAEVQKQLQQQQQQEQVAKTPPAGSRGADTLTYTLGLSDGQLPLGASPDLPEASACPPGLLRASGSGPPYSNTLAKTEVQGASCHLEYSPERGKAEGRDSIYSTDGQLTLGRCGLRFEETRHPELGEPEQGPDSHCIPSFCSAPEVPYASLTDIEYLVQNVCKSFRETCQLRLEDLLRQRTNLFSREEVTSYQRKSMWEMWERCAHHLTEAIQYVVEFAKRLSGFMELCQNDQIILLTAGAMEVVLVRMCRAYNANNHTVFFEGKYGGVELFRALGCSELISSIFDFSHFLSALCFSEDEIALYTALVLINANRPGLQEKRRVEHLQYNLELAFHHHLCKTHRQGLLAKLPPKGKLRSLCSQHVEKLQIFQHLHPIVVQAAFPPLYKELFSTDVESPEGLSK
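Stable Schneider cell line, Gal4 DNA-binding domain fused to ROR gamma, UAS-luciferase. Cmpd 1 hr RT → CuSO4 700 uM final → 20 hr RT → luciferase reagent 10 min → luminescence.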
KB-3-1 tox = KB-3-1 parental cell cytotoxicity. actives 1.4% (n = 400,000). KB-3-1 viability, CellTiter-Glo ATP luminescence, 72 h. Potency, µM (titrated, usually from 46.1 µM), actives largely listed as cytotoxic; also: % is scaled to controls: 0 for no effect and ±100 for the full control effect; nearly all actives have a fitted effect of over 60% in size
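Multi-concentration cytotoxicity screen in KB-3-1 cells grown in DMEM lacking phenol red with 10% FBS. After 72 h at 37 °C with compound, ATP-dependent luminescence was recorded.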
SW480 rereplic = DNA re-replication induction in SW480 cells. SW480 DNA re-replication, Hoechst DNA content imaging, 48 h. Potency, µM (doses to about 46.1 µM), for inactives: top-dose re-replication activation, hits mostly activators. actives 1.8% (n = 340,000); also: % of control where 0% means no effect; nearly all actives have a fitted effect of over 55% in size
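DNA re-replication was detected as more nuclei of elevated Hoechst intensity after 48 hr exposure to compound (23 nL pinned per well of 250 cells).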
* hit, by the source's call; ! = not active in a repeat; [ ] = dose if it differs, or a comment. Shown are actives, neighbours in structure and some others; about 10% of the full set was active somewhere. Calls follow the shape of the dose curve; as a rule, active = well fitted curve in the direction sought with a large enough effect; inconclusive = small, poorly fitted or top-dose-only effect, or another doubt; inactive = no such curve, though single readings can be large; an effect the other way counts as inactive or inconclusive. Potency is read from the fitted curve at half-maximal effect.

How did O=C(O)/C=C/C(=O)Nc1ccc(OCc2ccccc2)cc1 do in these assays?
KB-V1 MDR tox: inactive; MCF10A rereplic: 3.0%; Gal4-VP16 FLuc: 3.8%; RORgamma inh: 2.6%; KB-3-1 tox: inactive; SW480 rereplic: -11.9%

How did COC(=O)c1ccc2c(c1)N(CC(=O)Nc1cccc(C(F)(F)F)c1)C(=O)c1ccccc1S2 do in these assays?
KB-V1 MDR tox: inactive; KB-3-1 tox: inactive

Results for CC(Oc1ccc(Cl)cc1)C(=O)Nc1sccc1C(N)=O (stereo not drawn) ?
KB-V1 MDR tox: 9.2µM*; MCF10A rereplic: 22.6%; Gal4-VP16 FLuc: 5.4%; RORgamma inh: inconclusive; KB-3-1 tox: inactive; SW480 rereplic: 2.5%

How did CCCc1cc(C(=O)N2CCCC(C(=O)c3cccc4ccccc34)C2)n(C)n1 (stereo not drawn) do in these assays?
KB-V1 MDR tox: inconclusive; MCF10A rereplic: 5.1%; Gal4-VP16 FLuc: -5.9%; RORgamma inh: inconclusive; KB-3-1 tox: inactive; SW480 rereplic: -5.6%

What do the screens show for `COc1cc2sc(-c3ccccc3OC)c(-c3ccc(OCCN4CCCCC4)cc3)c2cc1OC`?
KB-V1 MDR tox: inconclusive; MCF10A rereplic: inconclusive; KB-3-1 tox: inconclusive; SW480 rereplic: -4.2%

How did Cc1nc2c(OCCN3C(=O)c4ccccc4C3=O)cccn2c1N(C)C(=O)CCC1CCCC1 do in these assays?
KB-V1 MDR tox: inactive; KB-3-1 tox: inactive

Results for Cc1[nH]n(-c2ccccc2)c(=O)c1Sc1ccc(Cl)cc1 ?
KB-V1 MDR tox: inactive; MCF10A rereplic: 5.2%; Gal4-VP16 FLuc: -11.1%; RORgamma inh: 31.2%; KB-3-1 tox: inactive; SW480 rereplic: -6.7%

Results for Cc1ccnc2ccc(I)cc12 ?
KB-V1 MDR tox: inactive; KB-3-1 tox: inactive

Results for O=C1CCc2cc([S+](=O)([O-])NC3CCOCC3)ccc2N1 ?
KB-V1 MDR tox: inactive; KB-3-1 tox: inactive

How did COc1ccc(C(=O)Nc2ccccc2C(=O)N/N=C/c2ccco2)cc1 do in these assays?
KB-V1 MDR tox: inactive; MCF10A rereplic: 6.8%; Gal4-VP16 FLuc: 10µM*; RORgamma inh: 2µM*; KB-3-1 tox: inactive; SW480 rereplic: 1.7%

What do the screens show for `CCCCCCCC/C=C\CCCCCCCC(=O)O`?
KB-V1 MDR tox: inactive; MCF10A rereplic: 29.9µM*!; Gal4-VP16 FLuc: -15.7%; RORgamma inh: 3.3%[10 µM]; KB-3-1 tox: inactive; SW480 rereplic: 3.2%

How did C[C@H](NC(=O)OC(C)(C)C)c1nnc(SCc2ccc(Cl)cc2Cl)o1 do in these assays?
KB-V1 MDR tox: 18.4µM*; KB-3-1 tox: inconclusive

What do the screens show for `CC(C)(C)Cc1c(-c2cccc(Br)c2)nc2ccc(Br)cn12`?
KB-V1 MDR tox: inactive; KB-3-1 tox: inactive

What do the screens show for `Cc1[nH][nH]c(=O)c1N=Nc1ccccc1Cl`?
KB-V1 MDR tox: inconclusive; MCF10A rereplic: 2.1%; Gal4-VP16 FLuc: -2.7%; RORgamma inh: 10.0%; KB-3-1 tox: inconclusive; SW480 rereplic: -11.0%

Results for COc1ccccc1N1CCN(C(=O)C2c3ccccc3Oc3ccccc32)CC1 ?
KB-V1 MDR tox: 2.59µM*; MCF10A rereplic: 1.84µM*; Gal4-VP16 FLuc: inconclusive; RORgamma inh: 29.5%; KB-3-1 tox: 1.84µM*; SW480 rereplic: 5.8µM*

Results for O=C(CN1CCN(Cc2ccccc2)CC1)Nc1cccc(C(F)(F)F)c1 ?
KB-V1 MDR tox: 16.4µM*; MCF10A rereplic: 13.1%; Gal4-VP16 FLuc: 2.4%; RORgamma inh: -15.9%; KB-3-1 tox: inactive; SW480 rereplic: 1.2%

What do the screens show for `Cc1ccc(NC(=O)c2ccc(OC(=S)N3CCOCC3)cc2)cc1`?
KB-V1 MDR tox: 6.51µM*; MCF10A rereplic: 2.0%; Gal4-VP16 FLuc: 4.0%; RORgamma inh: 11.8%; KB-3-1 tox: inactive; SW480 rereplic: -1.0%

How did Cn1c(=O)c2cc(C(=O)NCCCN3CCN(c4ccc(F)cc4)CC3)sc2c2ccccc21 do in these assays?
KB-V1 MDR tox: inactive; KB-3-1 tox: inactive

Results for Cc1ccc2nccnc2c1 ?
KB-V1 MDR tox: 16.4µM*; KB-3-1 tox: inconclusive

What do the screens show for `C[C@@H]1CN([C@@H](C)CO)C(=O)c2cc(Br)cnc2O[C@H]1CN(C)Cc1cccc(C(=O)O)c1`?
KB-V1 MDR tox: inactive; KB-3-1 tox: inactive

How did COc1ccccc1Nc1nc(N)nc(CN2CCC(Cc3ccccc3)CC2)n1 do in these assays?
KB-V1 MDR tox: inconclusive; MCF10A rereplic: 6.1%; Gal4-VP16 FLuc: inconclusive; RORgamma inh: 8.91µM*; KB-3-1 tox: inactive; SW480 rereplic: -1.2%

How did Oc1cccc2c(CC(O)c3c[nH]c4ccccc34)ccnc12 (stereo not drawn) do in these assays?
KB-V1 MDR tox: inconclusive; KB-3-1 tox: 0.731µM*

Results for CCCCC/C=C\C/C=C\C/C=C\C/C=C\CCCCCC(=O)NCCc1ccc(O)c(O)c1 ?
Gal4-VP16 FLuc: 1.2%; RORgamma inh: -2.9%

Results for CCOc1ccccc1C(=O)NC(C(=O)OCC(=O)Nc1nnc(-c2ccccc2)o1)C(C)C (stereo not drawn) ?
KB-V1 MDR tox: inactive; MCF10A rereplic: 22.2%; Gal4-VP16 FLuc: 5.01µM*; RORgamma inh: 2.24µM*; KB-3-1 tox: inactive; SW480 rereplic: 3.8%

Results for Cc1ccc(/C=C/C(O)=C2/C(=O)N(C)C3(C)CC2c2ccccc2O3)cc1 (stereo not drawn) ?
KB-V1 MDR tox: inactive; MCF10A rereplic: inconclusive; Gal4-VP16 FLuc: -1.4%; RORgamma inh: inconclusive; KB-3-1 tox: 14.6µM*; SW480 rereplic: inconclusive

How did CNc1ccccc1C(C)(C)c1cc(-c2cccc(Br)c2)no1 do in these assays?
KB-V1 MDR tox: inactive; MCF10A rereplic: 14.6µM*; Gal4-VP16 FLuc: 15.8µM*; RORgamma inh: inconclusive; KB-3-1 tox: 23.1µM*; SW480 rereplic: 26.0%

How did COc1cccc(-c2nnc3n2N=C(c2ccccc2OC)CS3)c1 do in these assays?
Gal4-VP16 FLuc: inconclusive; RORgamma inh: -6.6%
